Experimental findings from PubChem BioAssay are described below.

Assay [1] is described as follows: reduced mouse 2C T cell binding to pMHC/ICAM-1 vesicles – MLPCN validation set, flow cytometry, LFA-1/ICAM-1 modulator project, pilot screen (AID 2523;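 active means response below a set limit, under 55% cells CD8-positive and vesicle-bound, and CD8 cells' 90th-percentile brightness under 279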;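 on vesicle binding response: mean PE anti-B7-1 fluorescence of CD8+ cells relative to row control; 100% = QL9-loaded vesicles with DMSO vehicle in the same plate row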). The note with it: 2C mouse CD8+ T cells, at 7 µM, stronger effect = lower value; double positive events: measured here: CD8+/vesicle+ event percentage. (Flow cytometry measures light scatter and fluorescence of single cells or particles in a stream.)

Assay [2] concerns the target Integrin beta-1 (Homo sapiens) + Integrin alpha-4 (Homo sapiens) (UniProt P13612+P05556). Description: alpha4beta1 integrin LIBS antibody binding reduction – U937 cells, HUTS-21 mAb, flow cytometry, validation set, VLA-4 allosteric modulator project, pilot screen (AID 2674;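 active means inhibition above 50%, about 3 SD of the validation set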;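 further: antibody binding induced by the VLA-4 ligand LDV present at three times its Kd; 0% = LDV ligand with antibody and no compound and 100% = antibody without LDV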). The note with it: HUTS-21 LIBS mAb binding, at 6.7 µM, stronger effect = higher value, binding induced by LDV ligand.

A short description of assay [3]: calorie-restriction mimetic ROS inhibitors, yeast – validation compound set, pilot screen (AID 2706;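 active means superoxide response below 65% of plate, a cut near 3 SD across the whole screen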;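 further: yeast exposed to compound for one week at 30 degrees C before staining; 100% = mean of all compound wells on the same plate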). As to conditions: S. cerevisiae aging, superoxide DHE fluorescence; at 10 µM, stronger effect = lower value.
The target in assay [4] is Beta-adrenergic receptor kinase 1 (Homo sapiens) (UniProt P25098). Description: GRK2 binders displacing RNA aptamer, biochemical, validation, human GRK2, bead flow cytometry (AID 488806;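 active means aptamer binding inhibition above 30%, about 3 SD of noise from non-fluorescent compounds; inactive means inhibition at or below 30%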). The note with it: bead-bound GRK2, FAM-aptamer displacement, at 10 µM, stronger effect = higher value.
The target in assay [5] is Beta-2 adrenergic receptor (Homo sapiens) (UniProt P07550). Description: agonist-induced loss of surface beta2AR – cell-based, FAP fluorogen, flow cytometry, validation set, pilot screen (AID 504459;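 active means percent response above 42, roughly 3 SD of non-fluorescent test compounds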;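 further: agonist-driven loss of surface beta2AR via internalization measured by FAP dye flow cytometry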). As to conditions: Am2.2-beta2AR cells, at 10 µM, stronger effect = higher value.
For assay [6], the target named is AP-2 complex subunit beta (Homo sapiens) (UniProt P63010). Kind of assay: beta-arrestin/AP2 interaction blockers – biochemical, validation set, GST-AP2 beads, flow cytometry, pilot screen (AID 504541).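 Further: AP2 carries R879A mutation and is captured from E. coli lysate; bead-bound FITC arrestin peptide fluorescence measuring arrestin peptide binding to AP2; 0% = DMSO wells and 100% = excess unlabeled arrestin peptide control.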 As to conditions: FITC arrestin peptide, at 10 µM, stronger effect = higher value, AP2 beta2 appendage fragment, R879A mutant.
Assay [7] can be described thus: cytosolic pH regulators acting via V-ATPase – S. cerevisiae, pHLuorin, HTS validation (AID 504600; in the data active means response above about 15%;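 further: plate controls were DMSO for no effect and reference compound for full effect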). As to conditions: V-ATPase proton transport, at 10 µM, stronger effect = higher value.
For assay [8], the system named is anti-desmoglein-3 scFv antibody binding to human DSG3. Description: blockers of pathogenic pemphigus antibody–desmoglein-3 binding – biochemical, validation compound set, bead-based, flow cytometry, pilot screen (AID 588368;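 active means binding below the plate cutoff, the plate median minus 3 SD, with a reading above zero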;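 further: signal is the median channel fluorescence of bead-bound GFP antibody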). The note with it: Protein G beads, DSG3-Fc, scFv-GFP binding, at 10 µM, stronger effect = lower value.
The nature of assay [9]: Nile Red efflux blockade in pump-expressing yeast – validation compound set, multiplex, phenotypic, pilot screen (AID 588506;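 active means efflux inhibition above 0.42, the validation set average plus 4 SD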;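 further: Nile Red retained in cells so higher fluorescence means more efflux inhibition; 0 = negative control wells and 1 = enniatin B 25 µM full block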). As to conditions: S. cerevisiae pump-expressing triplex, Nile Red efflux flow cytometry; at 10 µM; stronger effect = higher value; the pumps come from Candida albicans.
For assay [10], the target named is ATP-binding cassette sub-family B member 6 (Homo sapiens) (UniProt Q9NP58). Description: blockers of ABCB6-driven porphyrin uptake – K562-ABCB6 cells, flow cytometry, validation set, pilot screen (AID 588550;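 active means inhibition above the screen-wide mean plus 3 SD, about 51%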;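 further: 0% = DMSO wells and 100% = benzethonium chloride 70 µM positive control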). As to conditions: K562-ABCB6 porphyrin accumulation, 1 h, at 10 µM, stronger effect = higher value.
The nature of assay [11]: AML differentiation inducers, ER-HoxA9 marrow cells – cell-based, GFP/MAC1 double positive, flow cytometry, validation set, primary screen (AID 588685;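 active means differentiation response of at least 50%, scaled between solvent and reference control, from cells with both markers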;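 further: compound exposure lasts four days before antibody staining and flow analysis; 0% = DMSO wells and 100% = 5 µM fulvestrant positive control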). The note with it: stronger effect = higher value, normalized: vehicle 0, fulvestrant 100.

Molecules are shown by their SMILES. Calls of active or inactive are those of the source.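 How the source made its calls, unless noted: active means inhibition above 54%, about 3 SD of non-fluorescent compounds; inactive means the rest.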

AP-2 complex subunit beta (Homo sapiens), sequence (P63010 whole entry, looked up, the tested form may be a part, one chain of several): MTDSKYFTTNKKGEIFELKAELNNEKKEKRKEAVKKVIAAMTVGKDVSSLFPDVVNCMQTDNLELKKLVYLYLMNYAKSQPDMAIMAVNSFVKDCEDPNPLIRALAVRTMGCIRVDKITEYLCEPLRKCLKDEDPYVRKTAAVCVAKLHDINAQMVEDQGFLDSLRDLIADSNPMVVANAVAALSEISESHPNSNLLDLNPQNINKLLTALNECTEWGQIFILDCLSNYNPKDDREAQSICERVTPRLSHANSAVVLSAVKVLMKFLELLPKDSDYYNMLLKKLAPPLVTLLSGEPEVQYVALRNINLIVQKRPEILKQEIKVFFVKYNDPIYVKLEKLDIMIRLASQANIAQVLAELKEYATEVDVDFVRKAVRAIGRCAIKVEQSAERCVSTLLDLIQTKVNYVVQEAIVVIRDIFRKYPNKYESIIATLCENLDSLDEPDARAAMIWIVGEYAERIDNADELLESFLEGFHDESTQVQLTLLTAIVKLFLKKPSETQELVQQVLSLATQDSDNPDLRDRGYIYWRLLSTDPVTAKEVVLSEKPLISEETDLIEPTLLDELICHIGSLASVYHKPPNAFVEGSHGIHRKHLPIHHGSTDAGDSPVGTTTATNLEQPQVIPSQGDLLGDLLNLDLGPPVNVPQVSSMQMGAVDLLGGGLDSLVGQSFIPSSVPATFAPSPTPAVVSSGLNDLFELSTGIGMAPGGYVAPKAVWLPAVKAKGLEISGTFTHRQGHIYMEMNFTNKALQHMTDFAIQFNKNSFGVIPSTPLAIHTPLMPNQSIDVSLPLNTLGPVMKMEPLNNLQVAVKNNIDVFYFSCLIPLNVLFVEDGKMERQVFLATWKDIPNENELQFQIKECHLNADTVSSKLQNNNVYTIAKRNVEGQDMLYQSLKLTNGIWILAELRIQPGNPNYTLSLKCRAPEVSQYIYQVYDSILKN
Integrin beta-1 (Homo sapiens) + Integrin alpha-4 (Homo sapiens), sequence (P05556 whole entry, looked up): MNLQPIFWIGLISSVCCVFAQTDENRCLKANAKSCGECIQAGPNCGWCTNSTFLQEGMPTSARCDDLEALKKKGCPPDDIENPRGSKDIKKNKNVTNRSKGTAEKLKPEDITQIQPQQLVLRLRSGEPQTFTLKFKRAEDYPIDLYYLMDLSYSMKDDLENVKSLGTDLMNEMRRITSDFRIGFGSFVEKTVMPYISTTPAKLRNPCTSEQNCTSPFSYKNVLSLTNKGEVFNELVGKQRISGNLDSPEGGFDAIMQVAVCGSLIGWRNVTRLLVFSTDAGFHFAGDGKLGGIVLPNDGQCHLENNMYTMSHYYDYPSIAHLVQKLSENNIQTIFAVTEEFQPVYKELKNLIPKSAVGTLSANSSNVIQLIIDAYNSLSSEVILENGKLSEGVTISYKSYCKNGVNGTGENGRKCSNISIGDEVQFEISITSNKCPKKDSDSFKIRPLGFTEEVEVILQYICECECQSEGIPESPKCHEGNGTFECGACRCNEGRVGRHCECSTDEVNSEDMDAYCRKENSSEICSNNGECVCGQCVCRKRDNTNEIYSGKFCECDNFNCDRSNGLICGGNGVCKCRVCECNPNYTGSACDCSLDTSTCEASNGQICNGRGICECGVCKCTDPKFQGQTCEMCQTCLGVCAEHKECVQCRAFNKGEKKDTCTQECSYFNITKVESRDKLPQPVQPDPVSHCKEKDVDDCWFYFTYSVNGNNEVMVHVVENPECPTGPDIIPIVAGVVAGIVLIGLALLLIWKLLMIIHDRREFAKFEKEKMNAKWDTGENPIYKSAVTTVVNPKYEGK
Integrin beta-1 (Homo sapiens) + Integrin alpha-4 (Homo sapiens), sequence (P13612 whole entry, looked up): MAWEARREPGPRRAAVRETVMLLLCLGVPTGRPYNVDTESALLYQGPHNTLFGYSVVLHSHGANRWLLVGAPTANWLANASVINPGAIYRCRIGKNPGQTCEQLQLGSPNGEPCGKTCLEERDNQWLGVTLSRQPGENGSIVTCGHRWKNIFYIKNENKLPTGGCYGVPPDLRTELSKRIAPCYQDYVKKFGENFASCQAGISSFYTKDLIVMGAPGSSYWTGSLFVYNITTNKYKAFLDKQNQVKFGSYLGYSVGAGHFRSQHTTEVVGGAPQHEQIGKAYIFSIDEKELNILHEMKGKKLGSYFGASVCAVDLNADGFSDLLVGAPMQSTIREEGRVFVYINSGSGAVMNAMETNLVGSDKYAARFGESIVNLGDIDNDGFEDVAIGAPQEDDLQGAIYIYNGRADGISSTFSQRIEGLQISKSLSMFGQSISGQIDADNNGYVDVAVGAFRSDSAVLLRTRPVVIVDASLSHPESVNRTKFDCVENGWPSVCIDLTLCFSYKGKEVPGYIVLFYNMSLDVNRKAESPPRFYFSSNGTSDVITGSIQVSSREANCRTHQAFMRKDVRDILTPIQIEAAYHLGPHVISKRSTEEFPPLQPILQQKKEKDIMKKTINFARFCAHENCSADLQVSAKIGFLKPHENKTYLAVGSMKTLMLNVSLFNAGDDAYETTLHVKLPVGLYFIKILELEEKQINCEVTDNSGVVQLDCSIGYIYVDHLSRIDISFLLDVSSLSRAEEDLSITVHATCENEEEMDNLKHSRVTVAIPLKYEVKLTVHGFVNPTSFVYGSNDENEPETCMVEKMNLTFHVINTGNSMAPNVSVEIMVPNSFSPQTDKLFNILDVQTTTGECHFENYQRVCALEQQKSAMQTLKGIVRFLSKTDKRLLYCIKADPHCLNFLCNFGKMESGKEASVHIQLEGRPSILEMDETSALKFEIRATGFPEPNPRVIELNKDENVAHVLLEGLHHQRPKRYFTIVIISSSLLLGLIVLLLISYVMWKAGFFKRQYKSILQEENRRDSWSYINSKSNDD
Beta-adrenergic receptor kinase 1 (Homo sapiens), sequence (P25098 whole entry, looked up): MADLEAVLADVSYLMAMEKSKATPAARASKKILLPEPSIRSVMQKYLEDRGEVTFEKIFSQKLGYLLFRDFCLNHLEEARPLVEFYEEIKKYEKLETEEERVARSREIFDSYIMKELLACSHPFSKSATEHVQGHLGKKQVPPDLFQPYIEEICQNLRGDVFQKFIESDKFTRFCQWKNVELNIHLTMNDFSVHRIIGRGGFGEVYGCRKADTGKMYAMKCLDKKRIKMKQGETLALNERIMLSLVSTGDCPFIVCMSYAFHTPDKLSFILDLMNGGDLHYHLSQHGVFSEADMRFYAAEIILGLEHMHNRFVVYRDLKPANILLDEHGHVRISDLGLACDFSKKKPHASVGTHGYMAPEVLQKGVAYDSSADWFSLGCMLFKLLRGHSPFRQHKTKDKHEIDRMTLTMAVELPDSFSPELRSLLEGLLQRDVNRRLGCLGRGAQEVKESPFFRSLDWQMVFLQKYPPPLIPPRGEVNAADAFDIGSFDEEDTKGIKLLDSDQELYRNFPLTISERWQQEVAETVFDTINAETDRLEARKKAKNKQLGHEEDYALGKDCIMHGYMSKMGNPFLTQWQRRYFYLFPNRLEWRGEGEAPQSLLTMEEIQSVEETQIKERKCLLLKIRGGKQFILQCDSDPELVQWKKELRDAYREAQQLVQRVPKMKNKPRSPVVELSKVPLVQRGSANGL
ATP-binding cassette sub-family B member 6 (Homo sapiens), sequence (Q9NP58 whole entry, looked up): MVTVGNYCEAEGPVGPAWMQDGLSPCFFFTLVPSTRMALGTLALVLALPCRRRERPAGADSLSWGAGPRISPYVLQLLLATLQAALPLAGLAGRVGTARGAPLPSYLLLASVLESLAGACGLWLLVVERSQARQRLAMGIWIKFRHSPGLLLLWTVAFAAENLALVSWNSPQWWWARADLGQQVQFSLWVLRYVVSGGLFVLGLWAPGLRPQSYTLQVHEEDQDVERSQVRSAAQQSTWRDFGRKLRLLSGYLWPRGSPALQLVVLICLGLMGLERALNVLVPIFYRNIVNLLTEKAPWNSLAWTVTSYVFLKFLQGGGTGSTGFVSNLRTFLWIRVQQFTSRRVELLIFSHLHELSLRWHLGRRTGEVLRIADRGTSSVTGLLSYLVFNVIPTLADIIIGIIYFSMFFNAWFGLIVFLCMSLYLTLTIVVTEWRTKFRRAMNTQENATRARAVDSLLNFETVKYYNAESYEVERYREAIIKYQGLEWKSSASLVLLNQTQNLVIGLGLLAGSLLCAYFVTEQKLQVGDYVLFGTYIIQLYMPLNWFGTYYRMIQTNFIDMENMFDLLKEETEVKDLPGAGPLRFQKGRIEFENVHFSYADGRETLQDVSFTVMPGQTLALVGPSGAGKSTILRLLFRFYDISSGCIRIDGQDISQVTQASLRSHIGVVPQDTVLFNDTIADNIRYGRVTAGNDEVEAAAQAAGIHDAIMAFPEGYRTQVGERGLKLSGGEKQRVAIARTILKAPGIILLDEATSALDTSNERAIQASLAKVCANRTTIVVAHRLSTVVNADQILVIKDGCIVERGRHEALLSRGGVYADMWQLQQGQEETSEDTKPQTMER
Beta-2 adrenergic receptor (Homo sapiens), sequence (P07550 whole entry, looked up): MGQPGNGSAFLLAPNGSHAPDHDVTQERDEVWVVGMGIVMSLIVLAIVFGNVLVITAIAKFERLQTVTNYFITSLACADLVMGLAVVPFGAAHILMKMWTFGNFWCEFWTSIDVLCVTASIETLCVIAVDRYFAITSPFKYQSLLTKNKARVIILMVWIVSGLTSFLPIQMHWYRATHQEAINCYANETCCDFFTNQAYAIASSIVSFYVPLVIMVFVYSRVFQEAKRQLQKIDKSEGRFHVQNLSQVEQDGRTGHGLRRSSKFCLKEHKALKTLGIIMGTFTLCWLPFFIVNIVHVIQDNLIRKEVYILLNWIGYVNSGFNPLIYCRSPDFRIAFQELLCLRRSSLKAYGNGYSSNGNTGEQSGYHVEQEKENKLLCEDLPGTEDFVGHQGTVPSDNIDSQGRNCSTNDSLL

Compound `CC(=O)O[C@]1(C(C)=O)CC[C@H]2[C@@H]3C=C(C)C4=CC(=O)CC[C@]4(C)[C@H]3CC[C@@]21C` registered a double positive events in assay [1] of 65.3%. For the same compound, the vesicle binding response in assay [1] was 252% (inactive). The values for the inhibition in assay [2], in assay [6] and in [10] were -0.27% (inactive), 1.74% (inactive) and -2% (inactive), respectively. Also, the superoxide response (% of plate) in [3] is 95.9% (inactive). Further, the aptamer binding inhibition in assay [4] was 3% (inactive). Moreover, the response in assay [5] was -24.4% (inactive); in assay [7] it was -0.81% (inactive). Further, the binding (% of control) in assay [8] is 101% (inactive). Moreover, in assay [9], the efflux inhibition (fraction of control) was 0.29 (inactive). In [11], the differentiation response is 7.82% (inactive).

The compound `Cc1ccc(C(=O)NC(=S)NCCCN2CCOCC2)cc1` yielded a double positive events in [1] of 66.2%. In addition, the vesicle binding response in assay [1] was 172% (inactive). Also, the inhibition in assay [2] is 5.49% (inactive); in [6] it was 4.05% (inactive); in [10] it was 13% (inactive). Moreover, in assay [3], the superoxide response (% of plate) was 96% (inactive). The aptamer binding inhibition in [4] is 4% (inactive). The response in assay [5] was 1.89% (inactive); in assay [7], 5.81% (inactive). Moreover, the binding (% of control) in [8] is 103% (inactive). In addition, the efflux inhibition (fraction of control) in assay [9] is -0.38 (inactive). In addition, the differentiation response in [11] is -0.82% (inactive).

The compound `Nc1cccc2nc3ccccc3cc12` returned a double positive events in assay [1] of 60.9%. In addition, in [1], the vesicle binding response was 235% (inactive). Further, the results for the inhibition in assay [2], in assay [6] and in assay [10] were 9.1% (inactive), 2.41% (inactive) and 2% (inactive), respectively. The superoxide response (% of plate) in assay [3] is 113% (inactive). Moreover, in assay [4], the aptamer binding inhibition is 3% (inactive). Besides, the response in assay [5] was 2.19% (inactive); in [7], -17.4% (inactive). The binding (% of control) in assay [8] was 102% (inactive). Moreover, the efflux inhibition (fraction of control) in assay [9] is -0.04 (inactive). For the same compound, the differentiation response in assay [11] is -6.96% (inactive).

For `NC12CC3CC(C1)CC(O)(C3)C2`, the double positive events in [1] is 65.4%. The vesicle binding response in [1] is 201% (inactive). Besides, the inhibition in assay [2] was 2.66% (inactive); in [6], -6.38% (inactive); in assay [10] it was 11% (inactive). In addition, the superoxide response (% of plate) in [3] is 95.4% (inactive). In addition, in assay [4], the aptamer binding inhibition is 3% (inactive). Moreover, the response in assay [5] is -10% (inactive); in assay [7] it was 2.64% (inactive). The binding (% of control) in assay [8] is 99% (inactive). Besides, in assay [9], the efflux inhibition (fraction of control) was 0.14 (inactive). Also, the differentiation response in assay [11] is 4.15% (inactive).

Consider `CCOC(=O)COc1ccc2c(=O)c(-c3ccccc3)coc2c1`, for which the double positive events in assay [1] was 61.7%. The vesicle binding response in assay [1] was 236% (inactive). In addition, the inhibition in assay [2] was 21% (inactive); in assay [6] it was 1.34% (inactive); in assay [10], -4% (inactive). Further, in [3], the superoxide response (% of plate) is 92.8% (inactive). Also, the aptamer binding inhibition in assay [4] is 0% (inactive). Also, the response in assay [5] was -10.5% (inactive); in assay [7], 0.65% (inactive). In [8], the binding (% of control) is 100% (inactive). The efflux inhibition (fraction of control) in assay [9] is -0.09 (inactive). The differentiation response in assay [11] was -7.94% (inactive).

In the case of `O=C(Nc1ccccc1)c1ccccc1CCc1ccccc1`, the double positive events in assay [1] worked out at 61.3%. The vesicle binding response in assay [1] is 167% (inactive). The values for the inhibition in [2], in [6] and in assay [10] were 6.95% (inactive), 9.22% (inactive) and 0% (inactive), respectively. Moreover, in assay [3], the superoxide response (% of plate) is 90.9% (inactive). The aptamer binding inhibition in assay [4] is 5% (inactive). The response in assay [5] was 46.6% (active); in [7], -1.57% (inactive). Moreover, in assay [8], the binding (% of control) was 95.3% (inactive). Besides, in assay [9], the efflux inhibition (fraction of control) is -0.12 (inactive). In assay [11], the differentiation response was -0.18% (inactive).

`O[C@@H](CNC[C@H](O)c1ccccc1)c1ccccc1` registered a double positive events in [1] of 62.7%. Besides, in assay [1], the vesicle binding response was 156% (inactive). Further, the results for the inhibition in assay [2], in assay [6] and in assay [10] were -27.7% (inactive), 9.85% (inactive) and 1% (inactive), respectively. Besides, in assay [3], the superoxide response (% of plate) is 99.8% (inactive). For the same compound, in [4], the aptamer binding inhibition was -3% (inactive). Also, the results for the response in assay [5] and in assay [7] were 43.5% (active) and 0.68% (inactive), respectively. The binding (% of control) in assay [8] is 102% (inactive). The efflux inhibition (fraction of control) in [9] was 0.01 (inactive). Besides, in assay [11], the differentiation response was 21.6% (inactive).

Compound `Cn1cc(CN(CCO)Cc2cccs2)c(-c2cccc(Cl)c2)n1` had a double positive events in assay [1] of 55.3%. Further, the vesicle binding response in [1] was 159% (inactive). In addition, the values for the inhibition in [2], in [6] and in assay [10] were -1.79% (inactive), -0.41% (inactive) and 5% (inactive), respectively. The superoxide response (% of plate) in assay [3] was 92.3% (inactive). Moreover, the aptamer binding inhibition in assay [4] was 3% (inactive). Also, the response in assay [5] is 32.8% (inactive); in assay [7], 1.36% (inactive). In addition, in assay [8], the binding (% of control) is 99.3% (inactive). Moreover, the efflux inhibition (fraction of control) in assay [9] is -0.06 (inactive). In addition, in [11], the differentiation response was -8.8% (inactive).

In the case of `COc1ccc(CCNC(=O)CC(c2ccccc2)c2cccc(C)c2O)cc1OC` (configuration not stated), in assay [1], the double positive events amounted to 62.6%. Further, the vesicle binding response in assay [1] was 190% (inactive). Further, the inhibition in assay [2] was 16.2% (inactive); in [6], -1.67% (inactive); in assay [10], 10% (inactive). Further, the superoxide response (% of plate) in assay [3] was 96.3% (inactive). Moreover, the aptamer binding inhibition in assay [4] is 1% (inactive). Further, the response is 5.7% (inactive) in [5] and 1.13% (inactive) in [7]. The binding (% of control) in assay [8] is 101% (inactive). In addition, in [9], the efflux inhibition (fraction of control) is -0.46 (inactive). Moreover, the differentiation response in assay [11] is -3.28% (inactive).

Compound `CC(C)(C)c1ccc(C(O)CCCN2CCC(C(O)(c3ccccc3)c3ccccc3)CC2)cc1` (configuration not stated) displayed a double positive events in assay [1] of 64.6%. For the same compound, the vesicle binding response in assay [1] was 199% (inactive). The inhibition in assay [2] is 38.9% (inactive); in assay [6], 2.19% (inactive); in [10], 10% (inactive). Further, the superoxide response (% of plate) in [3] is 54.7% (active). Besides, the aptamer binding inhibition in assay [4] is -1% (inactive). Also, the response was 74.7% (active) in assay [5] and 16.5% (active) in [7]. Besides, the binding (% of control) in assay [8] is 112% (inactive). The efflux inhibition (fraction of control) in assay [9] is 0.59 (active). The differentiation response in assay [11] was 0.92% (inactive).

In turn, `Cc1oc(/C=N/NC(=O)CC2(C)OCCO2)cc1Br` displayed a double positive events in assay [1] of 60.6%. Moreover, the vesicle binding response in assay [1] was 93.4% (inactive). The inhibition in assay [2] is 4.27% (inactive); in [6] it was 0.64% (inactive); in [10], 18% (inactive). Further, the superoxide response (% of plate) in assay [3] was 107% (inactive). The aptamer binding inhibition in [4] is -3% (inactive). Moreover, the response in [5] is 4.99% (inactive); in assay [7], 68.3% (active). The binding (% of control) in assay [8] is 104% (inactive). In assay [9], the efflux inhibition (fraction of control) was -0.245 (inactive). Moreover, the differentiation response in assay [11] is -0.18% (inactive).

Usually inhibition stands for the change of the read-out against control, counted positive when it falls.
